The values that follow come from ChEMBL document CHEMBL4888484, “Replenishing the malaria drug discovery pipeline: Screening and hit evaluation of the MMV Hit Generation Library 1 (HGL1) against asexual blood stage Plasmodium falciparum ,using a nano luciferase reporter read-out” (2022).

Structures are written as SMILES. Screen size: about 150,000 compounds; about 540 (0.36%) showed an effect of 50% or more. Only a selection was taken, and strong results are over-represented in it overall.

This assay has as its system Plasmodium falciparum. In words: Primary screen in NF54 nanoGlo assay, in single point, at 2uM, 72h; a lower Z score goes with more inhibition. Type of assay: functional, Erythrocyte. The conditions noted are these: timepoint 72 hour.
As to `CCc1nnc(-c2[nH]c(C)c(S(=O)(=O)Nc3cccc(Cl)c3)c2C)o1`, the “% Inhibition” value is on record as -5% and the Z score is recorded as 0.66.

On to `COc1ccc(C(=O)Nc2ccc3nc4c(c(Nc5ccc(OC)c(OC)c5)c3c2)CCCC4)c(OC)c1`, for which the “% Inhibition” value is given as -8% and the Z score was found to be 0.97.

Consider `O=C(NC1CC1C1CCCCC1)N1CCCN(C2CCOCC2)CC1` (stereo not given), for which the “% Inhibition” value is on record as -16% and the Z score was 1.42.

For `Cc1ccc2c(C(=O)N3CCCCC3)cc(-c3cncnc3)nc2c1C`, the “% Inhibition” value stood at 3% and the Z score is recorded as -0.37.

As to `Cc1ccc(CNC(=O)[C@]2(C)Cn3nc(C)cc3C(=O)N2c2ccc3c(c2)OCCO3)cc1`, the “% Inhibition” value stood at -1% and the Z score is given as 0.18.

As for `O=C(c1ccccc1C(F)(F)F)N1CC2(CCOC2)C1`, the “% Inhibition” value is 5% and the Z score is on record as -0.56.

For `Cc1cccc(C(=O)Nc2nc3cc4sc(NC(=O)c5cccc(C)c5)nc4cc3s2)c1`, the “% Inhibition” value was determined as 64% and the Z score is listed as 0.77.

With `C[C@@H](CNc1nc(-c2ccccc2)nc2ccccc12)N1CCOCC1`, the “% Inhibition” value is -9% and the Z score is given as 1.51.

On to `CC(C)CCn1nnnc1[C@]1(N(C)C)CCCN(C(=O)c2cccn2C)C1`, for which the “% Inhibition” value is 92% and the Z score was 1.07.

In the case of `CCC(=O)Nc1ccc(Oc2c(C)c(C(=O)O)nn2-c2ccccc2C)c(S(=O)(=O)N[C@@H](C)CC)c1`, the “% Inhibition” value is -10% and the Z score came out at 0.97.

Take `O=C(Cn1ncn2nccc2c1=O)Nc1cc(Cl)cc(Cl)c1`: the “% Inhibition” value is -3% and the Z score is given as 0.43.

As for `COc1c2c(cc3c1[C@H](C(=O)NC(c1ccccc1)c1ccccc1)[N+](C)(C)CC3)OCO2`, the “% Inhibition” value is reported as 2% and the Z score stood at -0.21.

In the case of `Cc1ccccc1Cc1c(C)[nH]c2[nH]n(-c3ccccc3)c(=O)c2c1=O`, the “% Inhibition” value is 10% and the Z score was determined as -1.18.

As for `CCNc1nc(C)cc(NCCNC(=O)c2cccc(Cl)c2)n1`, the “% Inhibition” value was 23% and the Z score turned out to be -3.44.

`Nc1c(Br)cc2oc(-c3ccc4ccccc4c3)nc2c1Br`: the “% Inhibition” value is 36% and the Z score is on record as -1.3.

Turning to `O=C(c1ccccc1)C1C(c2ccccc2)N1C(=O)c1cccc(Cl)c1` (stereo not given), the “% Inhibition” value is on record as -7% and the Z score is given as 0.84.

On to `C[C@@H](CN1CCOCC1)NC(=O)c1cccc2c1C(=O)OC2(C)C`, for which the “% Inhibition” value is recorded as 2% and the Z score was found to be -0.36.

Consider `COc1ccc(CC(=O)N[C@H]2CCOC2)cc1OC`, for which the “% Inhibition” value is -1% and the Z score came out at 0.14.

As for `c1ccc(CN2CC[C@H](N3CCOCC3)C2)cc1`, the “% Inhibition” value is recorded as 3% and the Z score was -0.34.

As for `CCOc1ccc(CN2CCC[C@@](F)(C(=O)N3CCOCC3)C2)cc1OC`, the “% Inhibition” value was -11% and the Z score is on record as 0.93.

Consider `COc1ccc(C2=C[C@@H](c3ccc(F)cc3)n3ncc(C(=O)Nc4ccc(C)cc4)c3N2)cc1`, for which the “% Inhibition” value is given as 2% and the Z score came out at -0.16.

On to `CCCCCc1c(C)nc2[nH]n(-c3ccccc3)c(=O)c2c1O`, for which the “% Inhibition” value is given as 34% and the Z score came out at 2.26.

As to `O=S(=O)(c1ccc2c(c1)OCCO2)N1CC[C@H](Oc2ccncc2Cl)C1`, the “% Inhibition” value was -7% and the Z score is listed as 1.4.

`Cc1ccc[n+](Cc2ccc3ccccc3n2)c1`: the “% Inhibition” value was 59% and the Z score is recorded as -7.89.

For `N[C@H]1CC2(CCC2)Oc2ccc(Br)cc21`, the “% Inhibition” value is -4% and the Z score was 0.62.

`Cc1cccc2c1OCC[C@@H]2NCc1cnn(C(C)C)c1`: the “% Inhibition” value worked out at 0% and the Z score is 0.

For `COc1ccc(-c2cc3n(n2)C[C@@](C)(C(=O)NCc2ccccc2)N(Cc2ccc4c(c2)OCO4)C3=O)cc1`, the “% Inhibition” value was 52% and the Z score was -8.23.

On to `CN(C)c1ccccc1NC(=O)Cn1ccc(=O)[nH]c1=O`, for which the “% Inhibition” value amounted to -5% and the Z score was 0.92.

In the case of `CNC(=O)[C@@H]1C[C@H](Oc2ccccc2)CN1S(C)(=O)=O`, the “% Inhibition” value is -12% and the Z score is 1.64.

`CCNC(=O)O[C@@H]1CC[C@]2(C)C(CC[C@@H](O)[C@H]2CC(=O)NCc2cccs2)[C@]1(C)CO` (stereo not given in full): the “% Inhibition” value is given as -4% and the Z score was 0.6.

As to `Cc1cc(NC(=O)C(=O)NC2CC(C)CC(C)(C)C2)n(-c2nc3c(c(=O)[nH]2)CCC3)n1` (stereo not given), the “% Inhibition” value amounted to 85% and the Z score was -13.4.

As to `O=C(NCC1(c2ccccc2Cl)CCOCC1)N1CCOCC1`, the “% Inhibition” value amounted to -4% and the Z score is 0.54.

As to `Cc1ccc(C)c(-c2cnn(CC3CC3)c2)c1`, the “% Inhibition” value is recorded as 0% and the Z score is reported as 0.02.

Regarding `COCC(=O)N[C@H]1CO[C@H]2[C@@H]1OC[C@@H]2Nc1nccc(-c2ccc(OC)cc2)n1`, the “% Inhibition” value is recorded as -5% and the Z score is listed as 0.87.

Take `CN1CCN(C2(CNc3ccnc4ccccc34)CCCC2)CC1`: the “% Inhibition” value came out at 99% and the Z score is given as -9.07.

Take `COc1ccc(-c2cc3c(=O)n(CCNC(=O)Cc4ccc(F)cc4)ccn3n2)cc1`: the “% Inhibition” value is recorded as -7% and the Z score is 1.17.

For `Cc1cc(Nc2ccc(C)c(Cl)c2)c2cccc(C)c2n1`, the “% Inhibition” value is given as 23% and the Z score was -2.05.

`Nc1c(S(=O)(=O)c2ccc(Cl)cc2)c2nc3ccccc3nc2n1Cc1ccc(Cl)cc1`: the “% Inhibition” value was -9% and the Z score turned out to be 0.81.

Consider `CN(CCNC(=O)CCc1cn(-c2ccccc2)nc1-c1ccc2c(c1)OCO2)C1CCCCC1`, for which the “% Inhibition” value is given as 63% and the Z score was -8.26.

Regarding `CN(Cc1ccc(-c2ccccc2)cc1)c1cc([C@H]2C[C@@H](N)C2)nc(N)n1`, the “% Inhibition” value is given as 64% and the Z score is recorded as -8.85.
